# Experimental data taken from PubChem BioAssay (EPA / NIEHS).
# “And” between values parts separate entries of the source, which are not always exact repeats. Identical values can stand only once. Results filed as inconclusive are left out. The source made the active and inactive calls. The calls were made as follows: active = hit-call score of the fitted dose curve at least 0.9, where 1 is the maximum; inconclusive = response in the unintended direction; inactive = score below 0.9.
# Columns and labels:
# [1] = ATG_XTT_Cytotoxicity: Cytotoxicity Assessment in the Attagene TRANS-FACTORIAL HepG2 Assay (AID 2283584);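 as to AC50: cells exposed to compound for 24 h before reading; active means loss of viability signal versus DMSO baseline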
# Summary of the method: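 Viability endpoint from XTT after 24 h chemical exposure of reporter-transfected human HepG2 liver cells; signal loss fitted relative to DMSO negative control.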
# [2] = TOX21_p53_BLA_p2_viability: Viability Assessment in the Tox21 HCT-116 p53 Agonism Beta-lactamase Assay, Phase 2 (AID 2283591);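 also: compound exposure lasted 16 h at 37 °C; actives lower the ATP signal meaning cytotoxicity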
# Summary of the method: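 Cytotoxicity readout: CellTiter-Glo ATP luminescence, 30 min at room temperature, after the beta-lactamase read. Cells were HCT116 exposed 16 h at 37C to compounds pin-transferred at 217-fold dilution from DMSO stocks.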
smiles,measurement,setting,value
BrCC(Br)c1ccccc1 (centres undefined),outcome,[1],inactive
Cc1ccccc1OP(=O)(Oc1ccccc1)Oc1ccccc1,outcome,[1],inactive
CCOC(=O)CC(=O)CCl,outcome,[1],inactive
same,outcome,[2],inactive
CCCCOC(C)=O,outcome,[1],inactive
same,outcome,[2],inactive
Cc1cc(Cl)ccc1OC(C)C(=O)O (centres undefined),outcome,[1],inactive
same,outcome,[2],inactive
C[CH2][Hg][S]c1ccccc1C(=O)O,outcome,[1],inactive
same,AC50,[2],32 µM (active) and 18.4 µM (active)
O=[N+]([O-])c1cccc2ccccc12,outcome,[1],inactive
same,outcome,[2],inactive
CC(C)(C#N)N=NC(C)(C)C#N,outcome,[1],inactive
same,outcome,[2],inactive
Clc1ccc(C(Cl)(Cl)Cl)cn1,outcome,[1],inactive
same,outcome,[2],inactive
Cc1c([N+](=O)[O-])c(C)c([N+](=O)[O-])c(C(C)(C)C)c1[N+](=O)[O-],outcome,[1],inactive
same,outcome,[2],inactive
CC(=Cc1ccccc1)[N+](=O)[O-],AC50,[1],23.6 µM (active)
same,outcome,[2],inactive
O=[N+]([O-])c1ccc(Nc2ccccc2)cc1,outcome,[1],inactive
same,AC50,[2],32.5 µM (active)
Nc1nc(=S)[nH][nH]1,outcome,[1],inactive
same,outcome,[2],inactive
